Test [1] deals with Leukocyte tyrosine kinase receptor (Homo sapiens) (UniProt P29376). The note with it: at 1 µM.
Test [2] concerns the target Tyrosine-protein kinase Lyn (Homo sapiens) (UniProt P07948). The note with it: at 0.1 µM.
Test [3] has the same target. Particulars: at 1 µM.
For test [4] the target is unchanged. Particulars: at 0.1 µM. This is another data set of the same source.
Test [5] has the same target. Particulars: at 1 µM. This is another data set of the same source.
For test [6], the target named is T1, Tyrosine-protein kinase Mer (Homo sapiens) (UniProt Q12866).
T1 sequence (whole entry): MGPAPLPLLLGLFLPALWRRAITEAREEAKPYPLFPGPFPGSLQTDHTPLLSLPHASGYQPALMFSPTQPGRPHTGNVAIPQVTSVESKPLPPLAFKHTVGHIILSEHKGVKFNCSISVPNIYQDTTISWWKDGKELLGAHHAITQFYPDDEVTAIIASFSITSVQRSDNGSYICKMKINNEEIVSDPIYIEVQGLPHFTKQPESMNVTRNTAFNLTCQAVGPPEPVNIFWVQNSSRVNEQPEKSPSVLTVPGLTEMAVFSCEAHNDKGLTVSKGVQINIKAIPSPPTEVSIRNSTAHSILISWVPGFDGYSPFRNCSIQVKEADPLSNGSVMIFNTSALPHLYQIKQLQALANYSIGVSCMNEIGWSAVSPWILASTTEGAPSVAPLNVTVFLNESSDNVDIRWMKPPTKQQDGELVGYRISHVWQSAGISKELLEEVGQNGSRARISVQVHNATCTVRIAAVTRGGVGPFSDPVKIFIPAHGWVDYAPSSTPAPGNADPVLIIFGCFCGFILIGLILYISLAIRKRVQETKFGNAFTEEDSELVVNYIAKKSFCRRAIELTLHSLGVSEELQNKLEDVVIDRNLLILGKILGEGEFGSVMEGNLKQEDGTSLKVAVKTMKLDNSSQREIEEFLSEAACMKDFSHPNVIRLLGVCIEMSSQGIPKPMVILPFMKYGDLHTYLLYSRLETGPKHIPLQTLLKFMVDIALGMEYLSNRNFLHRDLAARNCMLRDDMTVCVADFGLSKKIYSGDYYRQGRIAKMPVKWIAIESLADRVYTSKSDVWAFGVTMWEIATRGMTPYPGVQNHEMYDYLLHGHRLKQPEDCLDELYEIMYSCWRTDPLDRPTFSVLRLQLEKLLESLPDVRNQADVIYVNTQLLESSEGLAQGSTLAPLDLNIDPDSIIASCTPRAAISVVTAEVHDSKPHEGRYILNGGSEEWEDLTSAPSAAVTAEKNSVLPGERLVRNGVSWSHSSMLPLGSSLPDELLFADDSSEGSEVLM
Particulars: at 0.1 µM.

Test [7] deals with T1, Tyrosine-protein kinase Mer (Homo sapiens). The note with it: at 1 µM.
Test [8] deals with Hepatocyte growth factor receptor (Homo sapiens) (UniProt P08581). The note with it: at 0.1 µM.
For test [9] the target is unchanged. The note with it: at 1 µM.
For test [10], the target named is T2, Muscle, skeletal receptor tyrosine-protein kinase (Homo sapiens) (UniProt O15146).
T2 sequence (whole entry): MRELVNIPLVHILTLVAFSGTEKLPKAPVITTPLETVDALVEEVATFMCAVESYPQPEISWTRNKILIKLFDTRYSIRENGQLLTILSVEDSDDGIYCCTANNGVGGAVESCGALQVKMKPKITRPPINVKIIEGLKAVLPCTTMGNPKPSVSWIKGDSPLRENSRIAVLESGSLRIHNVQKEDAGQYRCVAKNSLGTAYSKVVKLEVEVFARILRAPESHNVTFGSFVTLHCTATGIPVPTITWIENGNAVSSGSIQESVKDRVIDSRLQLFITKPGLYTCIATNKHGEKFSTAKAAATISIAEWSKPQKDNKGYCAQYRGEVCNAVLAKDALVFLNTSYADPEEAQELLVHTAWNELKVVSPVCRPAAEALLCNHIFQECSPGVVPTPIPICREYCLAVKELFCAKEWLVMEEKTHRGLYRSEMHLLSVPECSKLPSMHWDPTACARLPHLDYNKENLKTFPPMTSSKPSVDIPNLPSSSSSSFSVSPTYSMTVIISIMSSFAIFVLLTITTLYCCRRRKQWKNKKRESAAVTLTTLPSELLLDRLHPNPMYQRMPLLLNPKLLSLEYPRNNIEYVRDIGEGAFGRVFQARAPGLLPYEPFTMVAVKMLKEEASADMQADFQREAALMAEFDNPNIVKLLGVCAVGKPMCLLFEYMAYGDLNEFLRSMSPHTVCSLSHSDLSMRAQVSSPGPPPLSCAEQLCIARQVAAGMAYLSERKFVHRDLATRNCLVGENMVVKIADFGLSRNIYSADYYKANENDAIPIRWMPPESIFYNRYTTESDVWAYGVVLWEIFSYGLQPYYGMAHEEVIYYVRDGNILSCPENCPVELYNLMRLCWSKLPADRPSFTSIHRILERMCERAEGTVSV
Particulars: at 0.1 µM.

Test [11] has as its target T2, Muscle, skeletal receptor tyrosine-protein kinase (Homo sapiens). The note with it: at 1 µM.
The target in test [12] is Platelet-derived growth factor receptor alpha (Homo sapiens) (UniProt P16234). The note with it: at 0.1 µM.
For test [13] the target is unchanged. Particulars: at 1 µM.
The test system of test [14] is Platelet-derived growth factor receptor alpha (Homo sapiens), P16234 [D842V]. Particulars: at 0.1 µM.
Test [15] has the same test system. Particulars: at 1 µM.
Test [16] has as its system Platelet-derived growth factor receptor alpha (Homo sapiens), P16234 [T674I]. The note with it: at 0.1 µM.
For test [17] the test system is unchanged. Particulars: at 1 µM.
The test system of test [18] is Platelet-derived growth factor receptor alpha (Homo sapiens), P16234 [V561D]. The note with it: at 0.1 µM.
For test [19] the test system is unchanged. The note with it: at 1 µM.
For test [20], the target named is Platelet-derived growth factor receptor beta (Homo sapiens) (UniProt P09619). Particulars: at 0.1 µM.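 Further: reported value is the mean percent inhibition of the kinase.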

As a reminder, the inhibition is the change of the read-out against control, counted positive when it falls.

Platelet-derived growth factor receptor alpha (Homo sapiens), sequence (P16234 whole entry): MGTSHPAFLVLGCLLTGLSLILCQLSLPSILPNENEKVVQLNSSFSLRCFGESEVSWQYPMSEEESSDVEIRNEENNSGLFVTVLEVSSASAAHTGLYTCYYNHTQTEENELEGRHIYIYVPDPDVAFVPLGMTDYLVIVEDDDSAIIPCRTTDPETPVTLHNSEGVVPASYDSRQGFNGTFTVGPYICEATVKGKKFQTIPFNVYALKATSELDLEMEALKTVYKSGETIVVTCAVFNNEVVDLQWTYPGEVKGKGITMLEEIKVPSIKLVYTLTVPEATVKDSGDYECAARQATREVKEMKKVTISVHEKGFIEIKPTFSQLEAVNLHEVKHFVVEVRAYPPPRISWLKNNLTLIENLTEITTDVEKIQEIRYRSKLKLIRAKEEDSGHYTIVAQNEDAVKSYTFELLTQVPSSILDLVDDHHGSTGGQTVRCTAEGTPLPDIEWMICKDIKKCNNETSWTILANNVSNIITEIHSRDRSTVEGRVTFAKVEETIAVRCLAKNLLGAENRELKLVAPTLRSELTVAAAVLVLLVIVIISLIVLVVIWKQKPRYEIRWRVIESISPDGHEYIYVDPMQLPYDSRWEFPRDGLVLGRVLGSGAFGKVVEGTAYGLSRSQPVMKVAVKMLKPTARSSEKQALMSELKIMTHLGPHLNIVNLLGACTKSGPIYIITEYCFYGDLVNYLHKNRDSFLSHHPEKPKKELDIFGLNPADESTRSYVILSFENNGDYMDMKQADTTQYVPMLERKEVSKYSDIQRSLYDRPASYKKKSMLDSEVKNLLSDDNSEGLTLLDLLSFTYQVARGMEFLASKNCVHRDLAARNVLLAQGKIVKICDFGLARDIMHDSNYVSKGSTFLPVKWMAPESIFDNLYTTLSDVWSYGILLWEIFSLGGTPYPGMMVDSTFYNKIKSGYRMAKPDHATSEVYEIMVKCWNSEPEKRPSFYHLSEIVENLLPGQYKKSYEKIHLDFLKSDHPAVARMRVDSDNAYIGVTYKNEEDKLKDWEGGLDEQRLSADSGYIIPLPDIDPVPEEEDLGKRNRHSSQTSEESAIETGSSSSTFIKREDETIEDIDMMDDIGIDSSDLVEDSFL
Platelet-derived growth factor receptor alpha (Homo sapiens), P16234 [D842V], sequence (P16234 whole entry D842V): as the sequence (P16234 whole entry) above, with D842V counted along it
Hepatocyte growth factor receptor (Homo sapiens), sequence (P08581 whole entry): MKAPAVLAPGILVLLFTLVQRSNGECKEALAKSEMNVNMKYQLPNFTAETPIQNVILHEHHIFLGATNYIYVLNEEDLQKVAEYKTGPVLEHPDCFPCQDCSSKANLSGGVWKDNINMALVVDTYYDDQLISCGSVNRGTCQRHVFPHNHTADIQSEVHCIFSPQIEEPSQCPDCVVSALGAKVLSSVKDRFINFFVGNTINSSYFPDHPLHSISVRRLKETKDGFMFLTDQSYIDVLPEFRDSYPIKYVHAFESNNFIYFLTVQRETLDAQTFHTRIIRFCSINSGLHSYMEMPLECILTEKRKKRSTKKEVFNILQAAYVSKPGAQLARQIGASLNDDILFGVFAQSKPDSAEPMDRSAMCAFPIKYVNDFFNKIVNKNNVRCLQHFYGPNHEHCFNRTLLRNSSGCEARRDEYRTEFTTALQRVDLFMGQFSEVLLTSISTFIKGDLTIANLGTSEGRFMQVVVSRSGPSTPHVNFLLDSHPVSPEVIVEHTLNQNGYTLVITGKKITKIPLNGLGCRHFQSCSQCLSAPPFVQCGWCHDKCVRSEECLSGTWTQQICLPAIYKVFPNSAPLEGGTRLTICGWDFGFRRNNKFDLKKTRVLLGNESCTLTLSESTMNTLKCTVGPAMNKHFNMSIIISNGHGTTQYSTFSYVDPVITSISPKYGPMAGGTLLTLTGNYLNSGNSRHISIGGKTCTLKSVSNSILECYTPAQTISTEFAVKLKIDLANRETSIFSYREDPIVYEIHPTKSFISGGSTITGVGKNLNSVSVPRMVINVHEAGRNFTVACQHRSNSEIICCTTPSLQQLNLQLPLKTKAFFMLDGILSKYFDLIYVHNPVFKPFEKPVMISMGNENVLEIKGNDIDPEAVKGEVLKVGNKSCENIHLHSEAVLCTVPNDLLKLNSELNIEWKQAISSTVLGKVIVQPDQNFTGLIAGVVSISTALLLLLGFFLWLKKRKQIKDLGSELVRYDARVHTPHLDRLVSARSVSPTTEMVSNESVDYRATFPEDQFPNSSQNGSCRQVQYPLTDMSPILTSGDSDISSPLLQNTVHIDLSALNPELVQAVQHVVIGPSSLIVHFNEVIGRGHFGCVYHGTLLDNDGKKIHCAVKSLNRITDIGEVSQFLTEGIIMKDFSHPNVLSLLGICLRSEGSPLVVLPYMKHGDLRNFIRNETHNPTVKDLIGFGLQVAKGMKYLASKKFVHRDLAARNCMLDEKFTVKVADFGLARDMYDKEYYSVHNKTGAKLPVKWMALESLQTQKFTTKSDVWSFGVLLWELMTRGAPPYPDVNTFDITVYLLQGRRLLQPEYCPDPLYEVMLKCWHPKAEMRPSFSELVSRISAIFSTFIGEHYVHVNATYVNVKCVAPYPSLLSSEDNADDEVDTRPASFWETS
Leukocyte tyrosine kinase receptor (Homo sapiens), sequence (P29376 whole entry): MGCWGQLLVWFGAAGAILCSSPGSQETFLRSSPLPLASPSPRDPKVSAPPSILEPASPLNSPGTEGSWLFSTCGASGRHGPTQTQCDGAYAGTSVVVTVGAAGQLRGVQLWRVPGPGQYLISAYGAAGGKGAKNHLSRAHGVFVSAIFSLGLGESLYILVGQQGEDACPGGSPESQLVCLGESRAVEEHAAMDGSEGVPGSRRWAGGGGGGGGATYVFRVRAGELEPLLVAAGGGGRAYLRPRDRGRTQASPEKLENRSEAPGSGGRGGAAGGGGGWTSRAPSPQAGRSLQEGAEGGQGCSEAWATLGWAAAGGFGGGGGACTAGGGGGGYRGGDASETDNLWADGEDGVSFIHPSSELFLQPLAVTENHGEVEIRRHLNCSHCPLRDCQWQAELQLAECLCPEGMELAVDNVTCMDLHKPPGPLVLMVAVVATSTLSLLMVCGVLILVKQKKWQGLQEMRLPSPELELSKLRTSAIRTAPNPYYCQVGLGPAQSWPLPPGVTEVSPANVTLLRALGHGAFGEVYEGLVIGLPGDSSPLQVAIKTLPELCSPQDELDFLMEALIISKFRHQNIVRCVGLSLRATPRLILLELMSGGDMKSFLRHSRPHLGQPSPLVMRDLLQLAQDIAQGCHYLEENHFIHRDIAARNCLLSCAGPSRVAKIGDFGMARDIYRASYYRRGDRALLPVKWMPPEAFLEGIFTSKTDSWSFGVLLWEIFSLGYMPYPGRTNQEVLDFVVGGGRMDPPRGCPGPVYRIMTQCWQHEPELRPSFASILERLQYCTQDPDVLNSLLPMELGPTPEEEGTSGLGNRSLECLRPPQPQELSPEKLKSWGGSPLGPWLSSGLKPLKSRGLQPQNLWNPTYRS
Tyrosine-protein kinase Lyn (Homo sapiens), sequence (P07948 2-512 limits assumed): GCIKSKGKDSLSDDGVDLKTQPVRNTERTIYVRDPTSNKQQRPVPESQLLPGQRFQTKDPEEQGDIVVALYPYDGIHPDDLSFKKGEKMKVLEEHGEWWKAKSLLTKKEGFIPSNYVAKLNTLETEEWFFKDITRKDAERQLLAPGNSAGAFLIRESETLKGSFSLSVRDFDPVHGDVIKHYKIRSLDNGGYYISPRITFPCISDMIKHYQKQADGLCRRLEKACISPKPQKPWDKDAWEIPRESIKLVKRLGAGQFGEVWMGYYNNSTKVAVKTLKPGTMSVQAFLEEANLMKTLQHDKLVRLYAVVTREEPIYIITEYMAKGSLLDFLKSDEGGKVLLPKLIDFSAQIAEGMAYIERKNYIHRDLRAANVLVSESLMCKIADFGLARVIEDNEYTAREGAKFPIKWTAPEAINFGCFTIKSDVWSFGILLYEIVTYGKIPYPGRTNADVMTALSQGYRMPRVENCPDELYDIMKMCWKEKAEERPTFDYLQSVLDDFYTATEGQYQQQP

As to `Cc1ccc(NC(=O)CC2CC2)cc1-c1ccc(C(=O)NCC2CC2)cc1`, the inhibition in test [1] amounted to 4.25%; in [2] it was 6.32%; in test [3], 7.19%; in test [4] it was 4.03%; in [5], 6.24%; in test [6], 0.96%. Moreover, the inhibition is 1.85% in test [7]; 7.51% in test [8]; 9% in test [9]; 2.1% in [10]; 5.33% in test [11]; 8.04% in test [12]. Moreover, the inhibition in [13] was determined as 13.8%; in test [14], 2.79%; in test [15], 4.37%; in [16] it was 3.52%; in test [17], 9.3%; in test [18], 4.68%. In addition, the values for the inhibition in test [19] and in test [20] were 5.09% and 4.05%, respectively.
Regarding `CN(c1ccc(NC(=O)Nc2ccc(OC(F)(F)F)cc2)cc1)c1ccnc(Nc2cccc(S(N)(=O)=O)c2)n1`, the inhibition in test [1] worked out at 6.43%; in [2], 39.9%; in [3], 83.2%; in [4], 37.1%; in test [5], 83.6%; in test [6], 5.5%. The inhibition is 49.2% in test [7]; 34.4% in test [8]; 64.9% in [9]; 8.36% in test [10]; 58.5% in test [11]; 76.3% in test [12]. Also, the inhibition in test [13] amounted to 86.7%; in [14], 9.66%; in test [15] it was 46.4%; in test [16] it was 46.9%; in test [17], 87.1%; in test [18], 87.2%. Besides, the inhibition in [19] stood at 96.8%; in test [20], 67.5%.
As to `CC(C)c1ccc2c(c1)NC(=O)/C2=N/Nc1ccc(S(N)(=O)=O)cc1`, the inhibition in test [1] is 0.89%; in test [2], 3.02%; in [3], 12.2%; in test [4], 2.61%; in [5], 10.5%; in [6] it was 0.63%. The inhibition in [7] is 1.96%; in test [8], 0.7%; in [9] it was 1.76%; in test [10], -0.51%; in [11], 3.81%; in [12], 6.3%. The inhibition in test [13] was determined as 34.2%; in test [14], 1.62%; in test [15] it was 17.2%; in [16], 6.18%; in test [17], 48.9%; in [18] it was 21.5%. Moreover, the inhibition in test [19] came out at 52.3%; in [20] it was 4.34%.
As for `Cc1nc(-c2ccccc2)n2nc(NCCCN3CCOCC3)ncc12`, the inhibition stood at 2.41% in test [1]; 2.4% in test [2]; 2.59% in [3]; 2.14% in [4]; 2.72% in [5]; 4.66% in [6]. The inhibition in [7] was 5.5%; in test [8], 2.77%; in test [9], 0.32%; in test [10], 1.84%; in [11], 5.56%; in test [12] it was 3.35%. Moreover, the inhibition came to 9.81% in test [13]; 0.64% in test [14]; 6.14% in test [15]; 3% in test [16]; 5.5% in test [17]; 2.27% in test [18]. The results for the inhibition in test [19] and in [20] were 3.3% and 1.99%, respectively.
On to `COc1cc2ncnc(Nc3ccc4c(cnn4Cc4ccccc4)c3)c2cc1OC`, for which the inhibition worked out at 2.45% in test [1]; 10.4% in test [2]; 46.1% in [3]; 7.01% in test [4]; 40.7% in test [5]; 7% in test [6]. Besides, the inhibition in test [7] worked out at 45.5%; in test [8], 2.31%; in [9] it was 4.07%; in [10] it was 3.2%; in test [11], 2.89%; in test [12], 9.97%. The inhibition in test [13] came to 36.9%; in [14] it was 4%; in test [15], 7.42%; in test [16], 4.73%; in test [17], 17%; in test [18], 6.36%. Also, the inhibition in test [19] was determined as 23.3%; in [20], 3.39%.
Consider `Nc1nccc(C#Cc2cncnc2Nc2ccc(OCc3cccc(F)c3)c(Cl)c2)n1`, for which the inhibition in test [1] is 2.75%; in test [2], 3.62%; in test [3], 3.49%; in test [4] it was 3.64%; in test [5], 1.57%; in test [6], 2.77%. For the same compound, the inhibition was found to be 9.35% in [7]; 4.74% in test [8]; 8.47% in test [9]; 4.37% in test [10]; 5.94% in test [11]; 15.4% in [12]. Besides, the inhibition in [13] was found to be 15.5%; in [14], 4.4%; in [15], 4.87%; in test [16] it was 5.45%; in test [17], 7.68%; in [18], 4.25%. Also, the values for the inhibition in [19] and in test [20] were 4.88% and 7.6%, respectively.
Consider `N#Cc1c(NC(=O)c2ccccc2F)sc2c1CCCC2`, for which the inhibition is -0.82% in test [1]; -0.87% in [2]; 0.22% in test [3]; -0.31% in test [4]; 0.82% in test [5]; -1.5% in test [6]. Besides, the inhibition turned out to be 0.64% in test [7]; 10.5% in test [8]; 4.86% in test [9]; 1.84% in [10]; 1.48% in test [11]; 1.47% in [12]. In addition, the inhibition was 5.27% in [13]; 1.43% in [14]; 3.35% in test [15]; 1.66% in test [16]; 4.03% in [17]; 2.72% in test [18]. Besides, the inhibition in [19] was 3.24%; in test [20], 1.07%.
